Compounds without any hit were thinned out: in the full panel of roughly 79,000, 15% have a hit. No stated cut-off is given here; in the data, active means growth inhibition above about 70%; inactive means the rest.
Key:
[1] = NCI Yeast Anticancer Drug Screen. Data for the rad50 strain (AID 155);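 further: 0% = growth of vehicle-only cultures of the same strain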; details: S. cerevisiae rad50 strain growth inhibition; at 50.0 µM; hits give high values
Method in brief: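 Inhibition values express reduced yeast growth in compound-treated cultures relative to vehicle-treated controls.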

[2] = NCI Yeast Anticancer Drug Screen. Data for the mec2-1 strain (AID 157); details: S. cerevisiae mec2-1 strain, at 50.0 µM, hits give high values
Method in brief: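 Compounds were applied to mec2-1 yeast cells. Their growth was then compared with that of vehicle-treated cultures to give growth inhibition.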

[3] = NCI Yeast Anticancer Drug Screen. Data for the sgs1 mgt1 strain (AID 161);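 further: 0% = growth of cultures given vehicle only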; details: S. cerevisiae sgs1 mgt1 strain, at 50.0 µM, hits give high values
Method in brief: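 Percent growth inhibition was derived by comparing compound-exposed mutant yeast with vehicle-exposed cultures. The strain carries alterations in DNA damage repair.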

[4] = NCI Yeast Anticancer Drug Screen. Data for the cln2 rad14 strain (AID 165);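 further: 0% = growth equal to vehicle treated cultures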; details: S. cerevisiae cln2 rad14 strain, at 50.0 µM, hits give high values
Method in brief: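 Strain: cln2 rad14 yeast, altered in cell cycle control and DNA damage repair. Read-out: growth inhibition vs vehicle.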

[5] = NCI Yeast Anticancer Drug Screen. Data for the bub3 strain (AID 167); details: S. cerevisiae bub3 mutant strain, at 50.0 µM, hits give high values
Method in brief: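 Steps: expose the mutant yeast strain to compound; grow alongside vehicle-treated cultures; measure growth; express inhibition against the vehicle cultures.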

[6] = NCI Yeast Anticancer Drug Screen. Data for the mlh1 rad18 strain (AID 175); details: S. cerevisiae mlh1 rad18 strain growth inhibition; at 50.0 µM; hits give high values
Method in brief: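 A repair-deficient yeast strain is exposed to test compound, and growth is scored relative to vehicle-treated controls.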

Measured: growth inhibition

Cc1cc2c(c([N+](=O)[O-])c1C)C(=O)C(Br)=C(Br)C2=O
inactive: [1] 15.7% | [2] 10.4% | [3] 21.5% | [4] 34.7% | [5] 5.9% | [6] 36.2%

CC(C)N(CCn1c2c3ccccc3ccc2c2oc(=O)c3ccccc3c21)C(C)C
inactive: [1] 13.8% | [2] -23.7% | [3] -2.8% | [4] 12% | [5] -2.95% | [6] -8%

O=C(NCCCCNCCCNC(=O)c1ccc([N+](=O)[O-])cc1)c1ccc([N+](=O)[O-])cc1
inactive: [1] -5.5% | [2] 4.1% | [3] -11.1% | [4] -26.3% | [5] 4.4% | [6] -11.4%

C1CC2CC1CC2C1CO1 (centres undefined)
inactive: [1] 3.45% | [2] -6.15% | [3] 4.85% | [4] 0.75% | [5] 0.5% | [6] 4.7%

CC(C)/C(=N\[N+](C)(C)C)c1ccccc1
inactive: [1] 0.4% | [2] -22.8% | [3] -21.8% | [4] -3.05% | [5] -22.7% | [6] 5.15%

CC1CCCCC12OCCO2 (centres undefined)
inactive: [1] -13.9% | [2] -31.4% | [3] 3.3% | [4] 1.75% | [5] -20.3% | [6] -3.75%

O=C(O)CC1C(=O)OC2C3COC(=O)c4cc(O)c(O)c(O)c4-c4c(cc(O)c(O)c4O)C(=O)OC2C(OC(=O)c2cc(O)c(O)c4c2C1C(O)C(=O)O4)C(OC(=O)c1cc(O)c(O)c(O)c1)O3 (centres undefined)
inactive: [1] 24.4% | [2] 2.8% | [3] 22.4% | [4] 5.15% | [5] 35.5% | [6] -6.15%

O=C(O)c1nccc2c([N+](=O)[O-])cccc12
inactive: [1] -2.4% | [2] 6.4% | [3] 16.6% | [4] -13.5% | [5] -4.4% | [6] -12.9%

O=C(OCCCCO)c1cc([N+](=O)[O-])cc([N+](=O)[O-])c1
inactive: [1] -12.8% | [2] 13.9% | [3] 0.1% | [4] 0.7% | [5] 12.1% | [6] -27.9%

CSc1ncc(C#N)c2nc(-c3ccccc3)nn12
inactive: [1] 5.6% | [2] 13.9% | [3] 3.35% | [4] 8.1% | [5] 12.1% | [6] 18.3%

Nc1cccc(OCC(O)CN2CCN(c3ccccc3)CC2)c1 (centres undefined)
inactive: [1] 3.7% | [2] 8.6% | [3] 0.1% | [4] -2.55% | [5] -1% | [6] 14.7%

Cc1ccc(C(=O)c2ccccc2)cc1
inactive: [1] 26.1% | [2] 23.5% | [3] -11.8% | [4] -8.75% | [5] -0.6% | [6] -1.7%

CC(CCC(=O)O)[C@H]1CCC2[C@@H]3CC[C@@H]4CC(O)CC[C@]4(C)C3CC[C@@]21C (some centres undefined)
inactive: [1] -31.1% | [2] -18.1% | [3] -13.8% | [4] -0.1% | [5] -16.1% | [6] -26.7%

O=C(Nc1ccc(Br)cc1)C(=O)C(C(=O)c1ccccc1F)C1OC(=O)c2ccccc21 (centres undefined)
inactive: [1] -17.6% | [2] -1.65% | [3] -13.8% | [4] -50.9% | [5] -5.4% | [6] 7%

CCOC(=O)NC(=O)c1cn(CCN2CCN(C(=O)CCCCCCCCCCC(=O)N3CCN(CCn4cc(C(=O)NC(=O)OCC)c(=O)[nH]c4=O)CC3)CC2)c(=O)[nH]c1=O
inactive: [1] 16.4% | [2] 4.15% | [3] 11.2% | [4] -1.35% | [5] -3.45% | [6] 8.55%

CCOC(=O)/C(CC)=N\O
inactive: [1] 8.55% | [2] -4.85% | [3] 3.75% | [4] 3.25% | [5] -4.45% | [6] 19.2%

CC#CC(O)(C(=O)OCCCN(C)C)C1CCCCC1 (centres undefined)
inactive: [1] 12.4% | [2] 3.55% | [3] 3.85% | [4] 2.25% | [5] 8.3% | [6] 9.25%

COc1ccc(/C=N/N2CN(C(C)C(=O)O)C(O)(CCl)N=C2N)cc1OC (centres undefined)
inactive: [1] 0.95% | [2] -8.95% | [3] -3% | [4] -27.4% | [5] 5.1% | [6] -1.5%

NCCCNCCCCNC(=O)C(O)NC(=O)CC(O)CCCCN=C(N)N (centres undefined)
inactive: [1] -1.45% | [2] -0.6% | [3] -22.7% | [4] 16.8% | [5] -2.85% | [6] -24.1%

CC(C)NC(=O)c1ccc(CON)cc1
inactive: [1] 5.15% | [2] -9.7% | [3] 2.8% | [4] 23.5% | [5] 35% | [6] 9.8%

CC(CC#N)NC(=O)C1CCC(N)=N1 (centres undefined)
inactive: [1] -14.3% | [2] -18.2% | [3] -8.95% | [4] 1.4% | [5] -7.35% | [6] -9.9%

CCOC(=O)C1CN(C)C(=O)C1=O (centres undefined)
inactive: [1] 17.2% | [2] -2.4% | [3] 16.6% | [4] 2.35% | [5] -0.05% | [6] 25.9%

C=CC(C)(C)c1c2c(c(O)c3c(=O)c4ccc(O)c(O)c4oc13)C=CC(C)(C)O2
inactive: [1] -12.2% | [2] -12% | [3] 3.35% | [4] -5.2% | [5] -7.7% | [6] -4.05%

S=C(Nc1ccccc1)N1CC2C3CCC(O3)C2C1 (centres undefined)
inactive: [1] 16.6% | [2] 12.6% | [3] 10.2% | [4] 3.15% | [5] 22.5% | [6] 22.6%

CN(C)c1ccc(-c2c(C#N)c(N)[nH]c(=S)c2C#N)cc1
inactive: [1] 9.9% | [2] -2.35% | [3] 4.7% | [4] 6.35% | [5] 16.9% | [6] 3.45%

Cc1cccc(C(C#N)c2ccc(N)cc2)c1 (centres undefined)
inactive: [1] -35.2% | [2] -61% | [3] -4.65% | [4] 11.7% | [5] -46% | [6] -18.4%

CN(C)CCCNc1ncnc2nc[nH]c12
inactive: [1] -25.8% | [2] -43.7% | [3] -31.8% | [4] -19.8% | [5] -28.4% | [6] -0.15%

CS(=O)(=O)OC[C@H](NC(=O)c1ccccc1)[C@H](COS(C)(=O)=O)NC(=O)c1ccccc1
inactive: [1] 6.5% | [2] 9.3% | [3] 18.4% | [4] 9.9% | [5] -9.85% | [6] 15.3%

CC(C)(CCCOc1ccccc1)NC(=O)c1ccccc1
inactive: [1] 17.2% | [2] -1.15% | [3] -3.5% | [4] 15.5% | [5] 15.3% | [6] 6.15%

NC(=O)N/N=C1\CCCC(OC(=O)c2ccccc2)CC1 (centres undefined)
inactive: [1] 2.85% | [2] -27.7% | [3] -16.8% | [4] -20.1% | [5] -1.5% | [6] -20.8%

CC1=Nc2c(C#N)ncn2N=C(C)C1
inactive: [1] 31.9% | [2] 0.25% | [3] 17.5% | [4] 41.4% | [5] 28.8% | [6] -19.1%

CC(=O)OCC1OC(n2cnc(Br)c2[N+](=O)[O-])C(OC(C)=O)C1OC(C)=O (centres undefined)
inactive: [1] 30.6% | [2] 3.4% | [3] 17% | [4] 14.5% | [5] 0.65% | [6] 2.75%

C=C(Cl)CSc1ncnc2nc[nH]c12
inactive: [1] 34.5% | [2] 22.9% | [3] 18.2% | [4] 8.05% | [5] 30.6% | [6] 36.4%

O=C(Nc1ccc(Cl)cc1)OCCN(CCOC(=O)Nc1ccc(Cl)cc1)C(=O)Nc1ccc(Cl)cc1
inactive: [1] 19.3% | [2] -19.1% | [3] 1.65% | [4] -3.25% | [5] -7.8% | [6] 9.15%

CC(=C\C=N\N(C)c1ccccc1)/C=C1\Cc2ccccc2C1=O
inactive: [1] -8.7% | [2] 2.2% | [3] -19.1% | [4] 14% | [5] -2.8% | [6] -9.65%

COc1ccc(NC(C)=O)c(O)c1C
inactive: [1] -0.6% | [2] 2.15% | [3] -17% | [4] -25.4% | [5] -3.7% | [6] -12.7%

NC(=O)c1[nH]cnc1N
inactive: [1] 12.6% | [2] 24.9% | [3] 10.4% | [4] 4% | [5] 23.9% | [6] -58.5%

COc1cc(NS(=O)(=O)c2ccc(N)cc2)nc(OC)n1
inactive: [1] -28.3% | [2] -11.3% | [3] -11.1% | [4] -60.2% | [5] -22.6% | [6] -3.9%

N#Cc1c2ccccc2c(C#N)c2ccccc12
inactive: [1] -4.5% | [2] -8.15% | [3] 1.9% | [4] -25.7% | [5] 1.3% | [6] -12.3%
